In the supplement of paper PMC10723795:
± gives the standard deviation of the averaged measurements.

Each compound was assayed on BJ5TA (assay: nucleolar normality score relative to DMSO (fraction of DMSO control); RPE1 is a non-cancer human cell line; higher = more normal nucleoli (less nucleolar stress)).
Experimental: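 Selected screen hits were validated in hTERT lines (BJ5TA, CHON-002, RPE1) and cancer lines (DLD1, HCT116). Cells were immunostained for nucleolin and UBF and the nucleolar normality score was measured per field of view, with 4 fields per drug. Scores are normalized to each cell line's own DMSO control. Dose and time are not stated for this panel.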

SMILES | nucleolar normality score
CC[C@@]1(O)C(=O)OCc2c1cc1n(c2=O)Cc2cc3ccccc3nc2-1 [Camptothecin] | 0.473 ± 0.03
